Measurements as given in the supplement of paper PMC10849652.
Targets with a hit are over-represented here; the source holds about 8,800 in all. About 0.5% of all pairs of compound and target were hits.

What was measured:
Test in all cases: log2 fold change, soluble protein after heating vs DMSO (PISA); higher = thermal stabilisation; K562 lysate, 10 uM; active = over 0.2 and 3.5 SD of the protein, either way, in both replicates (recomputed)
vemurafenib = compound: CCCS(=O)(=O)Nc1ccc(F)c(C(=O)c2c[nH]c3ncc(-c4ccc(Cl)cc4)cc23)c1F [vemurafenib]
How it was run: (§1)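 Quantification was by TMTpro 16plex LC-MS/MS with equalised channel sums, applied to the supernatant after 21,000xg for 90 min. Samples were crude K562 extract at 1 mg/mL protein in PBS pH 7.4 with 1 mM MgCl2, treated with 10 μM compound for 30 min, heated for 3 min across 48°C-58°C, pooled and brought to 0.5% NP-40 at 4°C. Values are log-two fold changes in thermal stability relative to solvent controls, from duplicates.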

[1] = compound: CCCS(=O)(=O)Nc1ccc(F)c(C(=O)c2c[nH]c3ncc(Cl)cc23)c1F
How it was run: as §1

barasertib = compound: CCN(CCCOc1ccc2c(Nc3cc(CC(=O)Nc4cccc(F)c4)[nH]n3)ncnc2c1)CCOP(=O)(O)O [barasertib]
How it was run: as §1

[2] = compound: CC[C@@H]1C(=O)N(C)c2cnc(Nc3ccc(C(=O)NC4CCN(C)CC4)cc3OC)nc2N1C1CCCC1
How it was run: as §1

volasertib = compound: CC[C@@H]1C(=O)N(C)c2cnc(Nc3ccc(C(=O)N[C@H]4CC[C@H](N5CCN(CC6CC6)CC5)CC4)cc3OC)nc2N1C(C)C [volasertib]
How it was run: as §1

[3] = compound: CCn1c(C(=O)N(C2CC2)C2CC2)cc2c3c(ncn3C)c(Nc3cc(C)n(C)n3)nc21
How it was run: as §1

[4] = compound: CCn1cc(-c2ccnc3[nH]c(-c4cccc(CN(C)C)c4)cc23)c(-c2ccc(NC(=O)N(C)C)cc2)n1
How it was run: as §1

[5] = compound: CN1CCC(CNc2ccc3ncc(-c4cccc(OC(F)(F)F)c4)n3n2)CC1
How it was run: as §1

saracatinib = compound: CN1CCN(CCOc2cc(OC3CCOCC3)c3c(Nc4c(Cl)ccc5c4OCO5)ncnc3c2)CC1 [saracatinib]
How it was run: as §1

sotrastaurin = compound: CN1CCN(c2nc(C3=C(c4c[nH]c5ccccc45)C(=O)NC3=O)c3ccccc3n2)CC1 [sotrastaurin]
How it was run: as §1

alvocidib = compound: CN1CC[C@H](c2c(O)cc(O)c3c(=O)cc(-c4ccccc4Cl)oc23)[C@H](O)C1 [alvocidib]
How it was run: as §1

Tubastatin A = compound: CN1CCc2c(c3ccccc3n2Cc2ccc(C(=O)NO)cc2)C1 [Tubastatin A]
How it was run: as §1

[6] = compound: CNC(=O)C1=CC=CC=C1NC2=NC(=NC=C2Cl)NC3=C(C=C(C=C3)N4CCOCC4)OC
How it was run: as §1

defactinib = compound: CNC(=O)c1ccc(Nc2ncc(C(F)(F)F)c(NCc3nccnc3N(C)S(C)(=O)=O)n2)cc1 [defactinib]
How it was run: as §1

[7] = compound: CNc1nc(-c2ccc3c(N)n[nH]c3c2)cc(N2C[C@@H](C(=O)NC3CCCCC3)CC[C@H]2C)n1
How it was run: as §1

encorafenib = compound: COC(=O)N[C@@H](C)CNc1nccc(-c2cn(C(C)C)nc2-c2cc(Cl)cc(NS(C)(=O)=O)c2F)n1 [encorafenib]
How it was run: as §1

[8] = compound: COC(=O)[C@H](CCSC)NC(=O)C1=C(C=C(C=C1)NC[C@H](CS)N)C2=CC=CC=C2
How it was run: as §1

alisertib = compound: COc1cc(Nc2ncc3c(n2)-c2ccc(Cl)cc2C(c2c(F)cccc2OC)=NC3)ccc1C(=O)O [alisertib]
How it was run: as §1

[9] = compound: COc1cc2nc(-c3cc(F)ccc3O)nc(N[C@@H]3CNC[C@H]3C(C)(C)O)c2cc1OC
How it was run: as §1

gefitinib = compound: COc1cc2ncnc(Nc3ccc(F)c(Cl)c3)c2cc1OCCCN1CCOCC1 [gefitinib]
How it was run: as §1

Measured: log2 fold change

PFAS (UniProt O15067)
inactive: vemurafenib 0.029 | [1] 0.023 | barasertib 0.015 | [2] -0.048 | volasertib -0.091 | [3] 0 | [4] -0.023 | [5] 0.001 | saracatinib -0.013 | sotrastaurin -0.015 | alvocidib -0.015 | Tubastatin A -0.01 | [6] 0.009 | defactinib 0.022 | [7] 0 | encorafenib -0.004 | [8] 0.119 | alisertib 0.009 | [9] -0.011 | gefitinib -0.009

PCBP2 isoform 3 (UniProt Q15366)
Sequence of UniProt Q15366 (Q15366 whole entry, looked up): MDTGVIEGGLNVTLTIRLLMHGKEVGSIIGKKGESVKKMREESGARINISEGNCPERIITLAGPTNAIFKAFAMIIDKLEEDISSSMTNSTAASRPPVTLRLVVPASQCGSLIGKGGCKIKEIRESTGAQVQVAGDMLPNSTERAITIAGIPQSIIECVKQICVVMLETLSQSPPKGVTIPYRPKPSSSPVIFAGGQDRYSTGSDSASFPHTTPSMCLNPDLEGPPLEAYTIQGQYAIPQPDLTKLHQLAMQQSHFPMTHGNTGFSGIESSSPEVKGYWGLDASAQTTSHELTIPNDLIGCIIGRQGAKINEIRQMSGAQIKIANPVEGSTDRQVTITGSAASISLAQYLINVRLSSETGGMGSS
inactive: vemurafenib -0.059 | [1] -0.004 | barasertib -0.006 | [2] -0.021 | volasertib -0.003 | [3] 0.057 | [4] -0.022 | [5] -0.002 | saracatinib -0.017 | sotrastaurin -0.006 | alvocidib 0.038 | Tubastatin A -0.074 | [6] 0.017 | defactinib 0.006 | [7] -0.075 | encorafenib 0.049 | [8] -0.048 | alisertib -0.001 | [9] -0.006 | gefitinib -0.009

PPT2 isoform 3 (UniProt Q9UMR5)
inactive: vemurafenib 0.007 | [1] 0.012 | barasertib 0.028 | [2] 0.01 | volasertib -0.023 | [3] -0.026 | [4] 0.007 | [5] 0.018 | saracatinib -0.011 | sotrastaurin 0.003 | alvocidib -0.051 | Tubastatin A 0.014 | [6] -0.005 | defactinib -0.067 | [7] 0 | encorafenib -0.014 | [8] 0.059 | alisertib 0.013 | [9] 0.015 | gefitinib 0.031

PRPH isoform 2 (UniProt P41219)
Sequence of UniProt P41219 (P41219 whole entry, looked up): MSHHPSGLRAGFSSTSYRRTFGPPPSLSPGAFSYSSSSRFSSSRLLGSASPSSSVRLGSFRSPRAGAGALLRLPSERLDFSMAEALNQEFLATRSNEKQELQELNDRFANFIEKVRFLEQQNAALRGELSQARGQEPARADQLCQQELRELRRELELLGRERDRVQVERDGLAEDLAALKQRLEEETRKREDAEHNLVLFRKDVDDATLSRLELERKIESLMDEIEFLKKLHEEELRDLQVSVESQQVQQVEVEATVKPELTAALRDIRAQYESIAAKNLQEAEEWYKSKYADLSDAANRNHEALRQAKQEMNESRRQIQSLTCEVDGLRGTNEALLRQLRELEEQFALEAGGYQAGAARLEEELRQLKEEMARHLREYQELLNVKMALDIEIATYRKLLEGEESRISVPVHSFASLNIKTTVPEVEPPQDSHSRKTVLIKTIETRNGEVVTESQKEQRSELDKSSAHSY
inactive: vemurafenib 0.03 | [1] -0.05 | barasertib -0.13 | [2] -0.102 | volasertib -0.028 | [3] 0.098 | [4] 0.132 | [5] -0.1 | saracatinib 0.071 | sotrastaurin 0.036 | alvocidib 0.062 | Tubastatin A 0.021 | [6] -0.049 | defactinib -0.081 | [7] -0.133 | encorafenib -0.023 | [8] -0.178 | alisertib -0.012 | [9] -0.028 | gefitinib 0.014

PFN1 (UniProt P07737)
Sequence of UniProt P07737 (P07737 whole entry, looked up): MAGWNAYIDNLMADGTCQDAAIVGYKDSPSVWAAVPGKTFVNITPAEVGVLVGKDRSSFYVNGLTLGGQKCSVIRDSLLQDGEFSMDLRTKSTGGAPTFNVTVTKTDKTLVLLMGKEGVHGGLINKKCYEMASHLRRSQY
inactive: vemurafenib -0.01 | [1] -0.01 | barasertib 0.012 | [2] 0.02 | volasertib 0.015 | [3] 0.02 | [4] -0.02 | [5] 0.028 | saracatinib -0.004 | sotrastaurin -0.005 | alvocidib -0.002 | Tubastatin A -0.01 | [6] -0.007 | defactinib 0.006 | [7] -0.024 | encorafenib -0.005 | [8] -0.097 | alisertib 0.004 | [9] -0.013 | gefitinib 0.004

PSTPIP2 (UniProt Q9H939)
Sequence of UniProt Q9H939 (Q9H939 whole entry, looked up): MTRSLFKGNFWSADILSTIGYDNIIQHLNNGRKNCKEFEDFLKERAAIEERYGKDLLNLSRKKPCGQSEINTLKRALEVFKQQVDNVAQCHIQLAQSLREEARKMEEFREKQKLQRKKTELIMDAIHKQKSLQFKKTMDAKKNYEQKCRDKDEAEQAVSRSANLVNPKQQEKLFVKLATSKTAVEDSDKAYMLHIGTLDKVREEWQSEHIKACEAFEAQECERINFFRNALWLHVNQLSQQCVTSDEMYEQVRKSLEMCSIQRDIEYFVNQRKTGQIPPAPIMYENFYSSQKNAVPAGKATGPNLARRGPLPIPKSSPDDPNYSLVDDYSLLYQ
inactive: vemurafenib 0.022 | [1] 0.018 | barasertib 0.01 | [2] -0.029 | volasertib -0.037 | [3] -0.007 | [4] 0.063 | [5] -0.09 | saracatinib 0.032 | sotrastaurin 0 | alvocidib -0.006 | Tubastatin A -0.04 | [6] 0.031 | defactinib -0.016 | [7] 0.026 | encorafenib 0.023 | [8] 0.002 | alisertib -0.052 | [9] -0.03 | gefitinib -0.028

PRKAR2A (UniProt P13861)
Sequence of UniProt P13861 (P13861 whole entry, looked up): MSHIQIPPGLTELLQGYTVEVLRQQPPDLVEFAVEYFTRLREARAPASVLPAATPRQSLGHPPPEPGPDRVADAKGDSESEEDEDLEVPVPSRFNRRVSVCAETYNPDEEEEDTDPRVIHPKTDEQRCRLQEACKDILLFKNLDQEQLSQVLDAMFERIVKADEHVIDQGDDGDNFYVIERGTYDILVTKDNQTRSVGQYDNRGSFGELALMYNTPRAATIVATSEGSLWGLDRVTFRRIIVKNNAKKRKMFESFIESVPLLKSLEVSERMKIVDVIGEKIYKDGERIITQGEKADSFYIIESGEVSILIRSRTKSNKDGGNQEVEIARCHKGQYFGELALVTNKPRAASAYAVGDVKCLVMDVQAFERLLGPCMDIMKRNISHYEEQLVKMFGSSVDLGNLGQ
inactive: vemurafenib -0.01 | [1] 0.033 | barasertib 0.055 | [2] 0.011 | volasertib -0.013 | [3] 0.009 | [4] 0.065 | saracatinib -0.012 | sotrastaurin -0.154 | alvocidib -0.028 | Tubastatin A -0.019 | [6] -0.176 | defactinib -0.085 | [7] -0.017 | encorafenib 0.037 | [8] 0.142 | alisertib 0.002 | [9] -0.062 | gefitinib 0.024
active: [5] -0.26

PTPN1 (UniProt P18031)
Sequence of UniProt P18031 (P18031 whole entry, looked up): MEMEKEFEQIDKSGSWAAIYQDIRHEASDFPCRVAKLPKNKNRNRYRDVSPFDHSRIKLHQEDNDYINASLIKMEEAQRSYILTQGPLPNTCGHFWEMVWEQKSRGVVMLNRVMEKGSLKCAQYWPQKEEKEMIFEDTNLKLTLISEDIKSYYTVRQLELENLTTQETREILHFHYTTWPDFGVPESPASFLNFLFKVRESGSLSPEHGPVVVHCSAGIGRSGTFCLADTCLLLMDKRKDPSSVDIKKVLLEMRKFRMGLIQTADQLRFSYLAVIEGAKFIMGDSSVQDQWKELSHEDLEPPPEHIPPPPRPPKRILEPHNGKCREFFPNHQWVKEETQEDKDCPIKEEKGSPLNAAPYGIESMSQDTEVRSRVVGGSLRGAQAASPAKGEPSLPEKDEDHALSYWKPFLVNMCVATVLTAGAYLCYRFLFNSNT
inactive: vemurafenib 0.04 | [1] -0.005 | barasertib 0.042 | [2] -0.029 | volasertib -0.04 | [3] 0.033 | [4] -0.061 | [5] -0.03 | saracatinib 0.022 | sotrastaurin 0.069 | alvocidib -0.002 | Tubastatin A -0.048 | [6] 0.018 | defactinib 0.015 | [7] -0.033 | encorafenib -0.003 | [8] 0.014 | alisertib 0.005 | [9] 0.047 | gefitinib 0.014

PHACTR4 isoform 2 (UniProt Q8IZ21)
active: [4] 0.836
inactive: vemurafenib 0.011 | [1] 0.011 | barasertib -0.008 | [2] 0.065 | volasertib 0.023 | [3] -0.003 | [5] -0.178 | saracatinib 0 | sotrastaurin 0.013 | alvocidib 0.209 | Tubastatin A 0.016 | [6] -0.024 | defactinib 0.012 | [7] 0.1 | encorafenib -0.01 | [8] -0.016 | alisertib -0.019 | [9] 0.004 | gefitinib -0.022

PREP (UniProt P48147)
Sequence of UniProt P48147 (P48147 whole entry, looked up): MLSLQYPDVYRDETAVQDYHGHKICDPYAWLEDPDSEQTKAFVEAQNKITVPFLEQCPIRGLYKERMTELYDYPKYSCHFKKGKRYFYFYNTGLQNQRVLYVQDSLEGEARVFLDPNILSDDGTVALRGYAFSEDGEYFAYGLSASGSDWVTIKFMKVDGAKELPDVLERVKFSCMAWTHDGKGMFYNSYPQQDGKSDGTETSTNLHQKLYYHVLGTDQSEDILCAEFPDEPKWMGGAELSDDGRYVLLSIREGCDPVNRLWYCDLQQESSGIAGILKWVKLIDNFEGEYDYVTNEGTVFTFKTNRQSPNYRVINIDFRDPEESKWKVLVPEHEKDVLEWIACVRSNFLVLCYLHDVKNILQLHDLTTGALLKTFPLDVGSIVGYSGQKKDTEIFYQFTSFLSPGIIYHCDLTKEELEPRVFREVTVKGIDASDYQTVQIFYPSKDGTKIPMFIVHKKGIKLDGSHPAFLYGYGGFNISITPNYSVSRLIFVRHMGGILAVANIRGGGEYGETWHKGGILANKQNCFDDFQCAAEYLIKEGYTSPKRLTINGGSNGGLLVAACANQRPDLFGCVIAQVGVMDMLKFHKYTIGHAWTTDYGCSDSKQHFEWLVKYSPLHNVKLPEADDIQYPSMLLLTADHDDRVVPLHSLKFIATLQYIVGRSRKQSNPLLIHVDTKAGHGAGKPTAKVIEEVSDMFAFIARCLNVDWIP
active: [8] 0.361
inactive: vemurafenib 0.028 | [1] 0.011 | barasertib -0.003 | [2] -0.025 | volasertib -0.025 | [3] 0.023 | [4] 0.008 | [5] -0.013 | saracatinib 0.005 | sotrastaurin 0.001 | alvocidib 0.018 | Tubastatin A -0.021 | [6] 0.018 | defactinib 0.005 | [7] -0.019 | encorafenib -0.024 | alisertib -0.011 | [9] 0.013 | gefitinib -0.012

PHKA2 (UniProt P46019)
Sequence of UniProt P46019 (P46019 whole entry, looked up): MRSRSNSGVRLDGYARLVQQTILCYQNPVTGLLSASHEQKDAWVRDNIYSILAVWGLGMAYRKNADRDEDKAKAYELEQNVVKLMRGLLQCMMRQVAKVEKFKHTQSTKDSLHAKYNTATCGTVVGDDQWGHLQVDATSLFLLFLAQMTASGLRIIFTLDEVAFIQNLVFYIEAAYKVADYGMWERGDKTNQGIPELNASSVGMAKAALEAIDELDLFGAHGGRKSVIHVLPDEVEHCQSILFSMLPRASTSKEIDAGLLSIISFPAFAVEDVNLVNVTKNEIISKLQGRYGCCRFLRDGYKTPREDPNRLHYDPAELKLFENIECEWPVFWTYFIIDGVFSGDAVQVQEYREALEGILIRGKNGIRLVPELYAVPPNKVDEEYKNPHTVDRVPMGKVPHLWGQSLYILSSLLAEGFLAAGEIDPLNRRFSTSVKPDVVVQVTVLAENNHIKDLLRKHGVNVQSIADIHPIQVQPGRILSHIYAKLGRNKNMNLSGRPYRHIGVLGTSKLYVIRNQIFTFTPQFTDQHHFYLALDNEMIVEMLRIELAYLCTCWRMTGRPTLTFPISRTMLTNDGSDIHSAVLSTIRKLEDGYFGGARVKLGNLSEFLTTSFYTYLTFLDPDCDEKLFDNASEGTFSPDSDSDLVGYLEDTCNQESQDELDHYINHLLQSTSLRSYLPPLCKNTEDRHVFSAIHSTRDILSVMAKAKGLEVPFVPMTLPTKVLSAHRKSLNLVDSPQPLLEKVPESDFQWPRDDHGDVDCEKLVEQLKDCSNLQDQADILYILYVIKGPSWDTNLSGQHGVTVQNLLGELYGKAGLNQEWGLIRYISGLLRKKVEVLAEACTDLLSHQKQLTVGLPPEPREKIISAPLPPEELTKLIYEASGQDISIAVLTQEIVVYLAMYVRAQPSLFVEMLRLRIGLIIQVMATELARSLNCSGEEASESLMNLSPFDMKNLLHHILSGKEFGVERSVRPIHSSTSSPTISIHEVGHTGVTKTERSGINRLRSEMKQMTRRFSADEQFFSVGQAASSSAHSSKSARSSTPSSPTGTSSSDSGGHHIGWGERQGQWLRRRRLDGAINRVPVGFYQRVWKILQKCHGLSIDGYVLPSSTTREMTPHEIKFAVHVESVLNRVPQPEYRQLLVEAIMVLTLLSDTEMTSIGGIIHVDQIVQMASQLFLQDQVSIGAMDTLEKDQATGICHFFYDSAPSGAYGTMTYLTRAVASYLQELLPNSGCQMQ
inactive: vemurafenib -0.065 | [1] 0.053 | barasertib 0.072 | [2] 0.059 | volasertib 0.021 | [3] 0.024 | [4] 0.009 | [5] -0.084 | saracatinib 0.002 | sotrastaurin -0.058 | alvocidib 0.064 | Tubastatin A -0.084 | defactinib -0.027 | [7] 0.032 | encorafenib -0.008 | [8] 0.018 | alisertib -0.008 | [9] 0.06 | gefitinib -0.03
active: [6] 0.265

POGK (UniProt Q9P215)
inactive: vemurafenib -0.035 | [1] 0.114 | barasertib 0.011 | [2] -0.005 | volasertib 0.033 | [3] -0.027 | [5] 0.034 | saracatinib 0.017 | sotrastaurin 0.013 | alvocidib -0.015 | Tubastatin A -0.011 | [6] 0.001 | defactinib 0.059 | [7] -0.02 | encorafenib -0.052 | [8] 0.028 | alisertib 0.071 | [9] -0.012 | gefitinib -0.013
active: [4] -0.397

PGGT1B (UniProt P53609)
inactive: vemurafenib -0.159 | [1] 0.004 | barasertib 0 | [2] -0.041 | volasertib 0.1 | [3] 0.006 | [4] 0.011 | [5] 0.008 | saracatinib 0.028 | sotrastaurin -0.029 | alvocidib 0.032 | Tubastatin A 0.036 | [6] -0.068 | defactinib 0.022 | [7] -0.117 | encorafenib -0.039 | alisertib -0.011 | [9] -0.032 | gefitinib -0.021
active: [8] 0.454

PDPK1 (UniProt O15530)
active: [7] 0.501
inactive: vemurafenib -0.03 | [1] -0.002 | barasertib -0.027 | [2] -0.06 | volasertib -0.047 | [3] 0.012 | [4] 0.041 | [5] -0.017 | saracatinib -0.025 | sotrastaurin 0.133 | alvocidib 0.009 | Tubastatin A -0.121 | [6] 0.107 | defactinib 0.21 | encorafenib -0.019 | [8] 0.109 | alisertib 0.153 | [9] 0.15 | gefitinib 0.016

PPIE (UniProt Q9UNP9)
Sequence of UniProt Q9UNP9 (Q9UNP9 whole entry, looked up): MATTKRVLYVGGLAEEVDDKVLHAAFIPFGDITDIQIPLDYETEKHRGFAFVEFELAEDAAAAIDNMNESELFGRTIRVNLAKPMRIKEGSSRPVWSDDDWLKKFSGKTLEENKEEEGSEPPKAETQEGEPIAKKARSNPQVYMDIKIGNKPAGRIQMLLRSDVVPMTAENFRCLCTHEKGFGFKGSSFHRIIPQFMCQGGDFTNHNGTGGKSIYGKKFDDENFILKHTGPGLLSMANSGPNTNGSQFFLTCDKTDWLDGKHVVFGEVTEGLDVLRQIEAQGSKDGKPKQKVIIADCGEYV
active: [4] -0.25
inactive: vemurafenib 0.026 | [1] -0.043 | barasertib -0.042 | [2] 0.044 | volasertib 0.018 | [3] -0.003 | [5] 0.143 | saracatinib -0.01 | sotrastaurin 0.067 | alvocidib -0.131 | Tubastatin A 0.025 | [6] -0.047 | defactinib -0.018 | [7] 0.023 | encorafenib -0.025 | [8] -0.041 | alisertib -0.036 | [9] 0.005 | gefitinib 0.034

PTPN6 isoform 4 (UniProt P29350)
Sequence of UniProt P29350 (P29350 whole entry, looked up): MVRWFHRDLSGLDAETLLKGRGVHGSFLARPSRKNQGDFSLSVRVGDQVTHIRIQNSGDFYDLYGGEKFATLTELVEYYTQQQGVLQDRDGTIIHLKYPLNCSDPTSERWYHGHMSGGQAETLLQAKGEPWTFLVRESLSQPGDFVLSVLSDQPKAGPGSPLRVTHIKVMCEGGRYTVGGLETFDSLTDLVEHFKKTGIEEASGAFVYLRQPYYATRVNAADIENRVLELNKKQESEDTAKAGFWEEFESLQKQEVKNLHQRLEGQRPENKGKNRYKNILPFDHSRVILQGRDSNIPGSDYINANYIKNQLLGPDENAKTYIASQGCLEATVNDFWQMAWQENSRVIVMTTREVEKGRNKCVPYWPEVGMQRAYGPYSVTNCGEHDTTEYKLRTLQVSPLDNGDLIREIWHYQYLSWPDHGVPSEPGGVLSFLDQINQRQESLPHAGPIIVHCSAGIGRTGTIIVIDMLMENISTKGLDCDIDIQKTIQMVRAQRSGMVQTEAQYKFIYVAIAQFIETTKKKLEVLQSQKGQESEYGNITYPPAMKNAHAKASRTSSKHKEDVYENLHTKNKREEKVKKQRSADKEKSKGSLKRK
active: [2] -0.487
inactive: vemurafenib 0.02 | [1] -0.089 | barasertib 0.081 | volasertib 0.014 | [3] 0.026 | [4] -0.038 | [5] -0.024 | saracatinib -0.046 | sotrastaurin 0.006 | alvocidib -0.12 | Tubastatin A -0.185 | [6] 0.037 | defactinib -0.015 | [7] -0.008 | encorafenib 0.028 | [8] 0.261 | alisertib -0.218 | [9] -0.034 | gefitinib 0.045
